Experimental findings from PubChem BioAssay (NCATS) are described below.

Results filed as inconclusive are left out. Entries that show only a call come without a potency. A number with no mark means an inactive call. Activity calls are given as the source filed them. Calls follow the shape of the dose curve; as a rule, active = well fitted cell-killing curve with a large enough effect; inconclusive = small, poorly fitted or top-dose-only effect, or effect the other way; inactive = flat fitted curve, though single readings scatter.

The assay relates to HeLa. As to the kind of experiment: Primary qHTS to identify gynecologic anti-cancer compounds using libraries of approved drugs and bioactive compounds (AID 1345084). Also: nearly all actives have a fitted effect of over 55% in size. The following applies: Gynecologic cancer cell panel viability, ATPlite luminescence, 48 h; series mostly up to 57.5 µM. In a few lines:
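ATP-based viability (ATPlite), 1,000 cells/well, 16 h pre-incubation, 48 h compound at 37 C, 5% CO2, 15 min RT before read.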
As for `CO[C@@H]1CC[C@H](OC[C@]2(COC(=O)c3ccc(C)[nH]3)[C@H](OC(C)=O)CC[C@@]3(C)[C@@H]4CC=C(C)[C@@H](C5=C(O)C(=O)OC5O)[C@]4(C)CC[C@@H]32)O[C@H]1C` (stereo partly specified), the Potency entry was “inactive”. For `C=C1CCC2C(OC(=O)C2(O)COC(C)=O)C2C(=C)C(O)CC12` (stereo unspecified), the Potency result was “inactive”. Take `CC1=C2C=C(CO)C(CO)CCC2(C)CCC1=O` (stereo unspecified): the Potency entry is “inactive”.

`C=C1[C@H]2CC[C@]3(O)[C@@](CC[C@@H]4[C@](C)(C(=O)O)CCC[C@]43C)(C2)[C@H]1OC(=O)/C(C)=C\C`: the Potency result was “inactive”. Still for that read-out and setting: the value for `O=C(O[C@H]1[C@@H]2C=CO[C@@H](O[C@@H]3O[C@H](CO)[C@@H](O)[C@H](O)[C@H]3O)[C@@H]2[C@@]2(CO)O[C@@H]12)c1ccc(O)cc1` was “inactive”; that for `CC(C)(O)/C=C1/C(=O)C(C)(C)C(=O)C(C)(C)C1(O)O[C@@H]1O[C@H](COC(=O)c2cc(O)c(O)c(O)c2)[C@@H](O)[C@H](O)[C@H]1O` (stereo partly specified) was “inactive”. On the same count and under the same terms, as for `CN1CC[C@@H](NC(=O)Nc2ccc(C#N)cc2)C[C@@H]1c1nc2ccccc2[nH]1`, the entry is “inactive”. On to `C[C@H]1[C@H](C)CC[C@]2(C(=O)O[C@@H]3O[C@H](CO)[C@@H](O)[C@H](O)[C@H]3O)CC[C@]3(C(=O)O)C(=CCC4[C@@]5(C)CC[C@H](O[C@@H]6O[C@H](CO)[C@@H](O)[C@H](O)[C@H]6O)C(C)(C)C5CC[C@]43C)[C@H]12` (stereo partly specified), for which the activity change, negative = cytotoxicity is 13.2% [at 11.6 µM]. For the compound `c1nc(NC2CCCCCC2)c2cc(CNC[C@H]3CCCO3)sc2n1`, the Potency result is “inactive”. Same read-out and setting: as for `CCNC(=O)[C@H]1O[C@H](n2cnc3c(NCC(c4ccccc4)c4ccccc4)nc(C(=O)NCCNC(=O)NC4CCN(c5ccccn5)CC4)nc32)[C@H](O)[C@@H]1O`, the entry is “inactive”; as for `CC1CC(=O)C2=C(O1)OC1(C)CCC3C(C)(C)C=CC(=O)C3(C)C1C2` (stereo unspecified), “inactive”; as for `COc1ncc(-c2ccc3c(Nc4cc(Oc5cc(F)cc(F)c5)cc(C(=O)O)c4)c(S(=O)(=O)NC4CC4)cnc3c2)c(OC)n1`, “inactive”. On the same count and under the same terms, the value for `CC(=O)O[C@@H]1[C@H]2[C@@H](OC(=O)c3ccccc3)[C@@H](C)C[C@]2(O)[C@H](OC(C)=O)[C@@]2(C)[C@@H]3CC(C)(C)C(=O)[C@]3(OC(C)=O)C[C@@]12C` was “inactive”; that for `COc1ccc(/C=C/C(=O)O[C@@H]2[C@@H](OC(C)=O)[C@@H](OC(C)=O)[C@H](O[C@H]3[C@@H]4C=CO[C@@H](O[C@@H]5O[C@H](CO)[C@@H](O)[C@H](O)[C@H]5O)[C@@H]4[C@@]4(CO)O[C@@H]34)O[C@H]2C)cc1O` was “inactive”; that for `CC1=CC(=O)OC(C)(CC(C)(O)C(=O)O)C1` (stereo unspecified) was “inactive”. For the compound `O=C(OCc1cccc(O)c1O[C@@H]1O[C@H](CO)[C@@H](O)[C@H](O)[C@H]1O)C1(O)C(=O)C2C=CC1C1C=CC(=O)C(O)(C(=O)OCc3cccc(O)c3O[C@@H]3O[C@H](CO)[C@@H](O)[C@H](O)[C@H]3O)C21` (stereo partly specified), the activity change, negative = cytotoxicity is -8.79% [at 11.6 µM]. Regarding `C[C@H]1[C@H](C)CC[C@]2(C(=O)O)CC[C@]3(C)C(=CC[C@@H]4[C@@]5(C)C[C@@H](O)[C@H](O)[C@@](C)(CO)[C@@H]5CC[C@]43C)[C@H]12`, the Potency entry is “inactive”. On the same count and under the same terms, the value for `COc1cc(C[C@H]2COC(=O)[C@@H]2Cc2ccc(O)c(OC)c2)ccc1O` was “inactive”; that for `COC(=O)C1=CO[C@@H](O[C@@H]2O[C@H](CO)[C@@H](O)[C@H](O)[C@H]2O)[C@@H]2[C@@](C)(O)[C@@H](O)C[C@]12O` was “inactive”; that for `C/C(=C\CCC(C)(O)c1ccc(C)cc1)C(=O)O` (stereo unspecified) was “inactive”. `C/C=C(\C)C(=O)O[C@H]1[C@H](O)[C@]2(COC(C)=O)[C@H](O)C[C@]3(C)C(=CCC4[C@@]5(C)CC[C@H](O[C@@H]6O[C@H](C(=O)O)[C@@H](O[C@@H]7O[C@H](CO)[C@@H](O)[C@H](O)[C@H]7O)[C@H](O)[C@H]6O[C@@H]6O[C@H](CO)[C@@H](O)[C@H](O)[C@H]6O)[C@](C)(CO)C5CC[C@]43C)[C@@H]2CC1(C)C` (stereo partly specified): the activity change, negative = cytotoxicity is 15.8% [at 11.6 µM]. Regarding `COC1=Cc2c(nc3n(c2=O)C(C)C(=O)NC3(O)C(C)C)OC=C1` (stereo unspecified), the Potency entry was “inactive”.

For the compound `COc1c(C(CC(C)C)OC(C)=O)ccc(Oc2c(O)cc(C)cc2/C=C/C(C)=O)c1C(=O)O` (stereo unspecified), the Potency entry is “inactive”.

Consider `COc1cc(O[C@@H]2O[C@H](CO)[C@@H](O)[C@H](O)[C@H]2O)c(CCC(=O)OC[C@H]2O[C@@H](Oc3cc(OC)c(C4OC(=O)C(C)(O)C4O)cc3CCC(=O)O)[C@H](O)[C@@H](O)[C@@H]2O)cc1C1OC(=O)C(C)(O)C1O` (stereo partly specified), for which the activity change, negative = cytotoxicity was 22.8% [at 11.6 µM]. Turning to `CC1CC(O)CC(C)(C)C1(O)CCO` (stereo unspecified), the Potency result was “inactive”.

As to `CC(=O)c1c(O)cc2c(c1C)C(=O)CC(O)C2` (stereo unspecified), the Potency entry is “inactive”.
